Values without a mark were called inactive. Where a call stands in place of a potency, no number is given. For some of these results: Potency and affinity values are given separately. Activity calls are given as the source filed them. Unless noted, no rule for the calls is given here.
Assays:
[1] = antimalarial activity against Dd2 strain (AID 2302;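 active = growth inhibition above 50% at the single 2 µM test dose, taken to imply half-maximal potency below 2 µM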); conditions: P. falciparum Dd2 in RBCs, LDH growth readout, 72 h; at 2 µM; active compounds read high
[2] = HepG2 cytotoxicity, primary screen, cytotoxicity control for P. falciparum antimalarial project, cell-based, ATP luminescence (AID 2303;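 active = inhibition above 50%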); conditions: HepG2 viability, 24-48 h, at 10 µM, active compounds read high
[3] = biological target: L-lactate dehydrogenase (Plasmodium falciparum (isolate CDC / Honduras)) (UniProt Q27743); experiment: PfLDH activity inhibition – cell lysate, 3D7 strain, counter-screen for P. falciparum growth inhibition project (AID 2304); conditions: P. falciparum 3D7 crude extract, LDH APAD/NBT absorbance; at 2 µM; active compounds read high
Chain of L-lactate dehydrogenase (Plasmodium falciparum (isolate CDC / Honduras)) (Q27743 whole entry, looked up): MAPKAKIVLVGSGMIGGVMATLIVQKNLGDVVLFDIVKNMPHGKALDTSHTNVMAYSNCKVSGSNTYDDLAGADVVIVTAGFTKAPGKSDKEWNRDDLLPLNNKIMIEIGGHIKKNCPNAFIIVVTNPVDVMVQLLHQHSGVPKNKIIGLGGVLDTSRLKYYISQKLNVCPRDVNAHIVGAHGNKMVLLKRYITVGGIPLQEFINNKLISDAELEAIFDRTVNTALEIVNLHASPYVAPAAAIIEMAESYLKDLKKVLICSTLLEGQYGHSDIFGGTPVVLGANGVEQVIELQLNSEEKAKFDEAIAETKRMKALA

[4] = inhibition of 3D7 malaria parasite growth – strain 3D7 (AID 2306); conditions: P. falciparum 3D7 erythrocytic growth, LDH absorbance, 72 h; at 2 µM; active compounds read high
[5] = biological target: Calcium-dependent protein kinase 1 (Plasmodium falciparum (isolate 3D7)) (UniProt P62344); experiment: PfCDPK1 kinase inhibitors, biochemical, TCAMS library (AID 1159585; cut-off not given, nearly all actives have IC50 up to about 0.98 µM;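 also: inhibitors leave more ATP so luminescence rises with inhibition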); conditions: recombinant PfCDPK1, Kinase-Glo ATP depletion luminescence
Chain of Calcium-dependent protein kinase 1 (Plasmodium falciparum (isolate 3D7)) (P62344 whole entry, looked up): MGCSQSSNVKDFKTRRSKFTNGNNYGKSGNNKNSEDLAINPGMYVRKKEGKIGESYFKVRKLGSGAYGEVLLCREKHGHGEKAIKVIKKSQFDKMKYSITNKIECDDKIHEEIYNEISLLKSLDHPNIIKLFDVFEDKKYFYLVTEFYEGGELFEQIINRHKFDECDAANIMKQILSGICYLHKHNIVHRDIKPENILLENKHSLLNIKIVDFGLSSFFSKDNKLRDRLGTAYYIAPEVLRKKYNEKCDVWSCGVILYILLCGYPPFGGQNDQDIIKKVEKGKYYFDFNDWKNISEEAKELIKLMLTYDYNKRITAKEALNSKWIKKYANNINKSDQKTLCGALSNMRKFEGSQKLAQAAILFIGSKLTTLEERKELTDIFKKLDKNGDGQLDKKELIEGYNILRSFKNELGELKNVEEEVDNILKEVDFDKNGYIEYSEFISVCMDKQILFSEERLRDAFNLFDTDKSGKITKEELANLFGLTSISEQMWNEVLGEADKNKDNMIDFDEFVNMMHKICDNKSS

[6] = biological target: Plasmodium falciparum protein kinase 6 (PK6, PF3D7_1337100) (UniProt Q8IDW1); experiment: PfPK6 kinase inhibitors, biochemical, TCAMS library (AID 1159586); conditions: recombinant PfPK6, Kinase-Glo ATP depletion luminescence
Chain of Plasmodium falciparum protein kinase 6 (PK6, PF3D7_1337100) (Q8IDW1 1-305): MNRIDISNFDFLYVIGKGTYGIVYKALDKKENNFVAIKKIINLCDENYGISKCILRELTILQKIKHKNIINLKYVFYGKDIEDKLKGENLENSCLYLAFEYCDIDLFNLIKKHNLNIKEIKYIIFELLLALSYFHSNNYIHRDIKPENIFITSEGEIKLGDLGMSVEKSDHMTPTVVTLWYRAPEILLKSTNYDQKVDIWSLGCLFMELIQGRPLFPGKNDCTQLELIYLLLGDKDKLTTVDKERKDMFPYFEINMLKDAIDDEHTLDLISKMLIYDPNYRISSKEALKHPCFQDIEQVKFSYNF

[7] = biological target: Protein kinase 7 (PK7), Plasmodium falciparum 3D7 (PF3D7_0213400) (UniProt Q7YTF7); experiment: inhibition of Plasmodium PK7 catalytic activity – biochemical, TCAMS antimalarial set, Kinase-Glo luminescence (AID 1159587); conditions: recombinant PfPK7, Kinase-Glo ATP depletion luminescence
Chain of Protein kinase 7 (PK7), Plasmodium falciparum 3D7 (PF3D7_0213400) (Q7YTF7 1-343): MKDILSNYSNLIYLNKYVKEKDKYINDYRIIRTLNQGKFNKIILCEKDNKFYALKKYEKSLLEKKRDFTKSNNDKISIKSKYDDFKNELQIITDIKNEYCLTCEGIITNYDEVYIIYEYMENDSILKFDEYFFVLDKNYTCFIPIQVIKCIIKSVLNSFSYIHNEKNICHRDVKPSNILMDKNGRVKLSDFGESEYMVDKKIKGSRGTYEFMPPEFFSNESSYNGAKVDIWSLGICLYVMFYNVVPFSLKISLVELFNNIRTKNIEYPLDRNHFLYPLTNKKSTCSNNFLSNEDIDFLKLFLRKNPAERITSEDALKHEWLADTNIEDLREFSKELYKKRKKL

[8] = biological target: Calcium-dependent protein kinase 4 (Plasmodium falciparum (isolate 3D7)) (UniProt Q8IBS5); experiment: PfCDPK4 kinase inhibitors, biochemical, TCAMS library (AID 1159588; cut-off not given, nearly all actives have IC50 up to about 0.91 µM); conditions: recombinant PfCDPK4, Kinase-Glo ATP depletion luminescence
Chain of Calcium-dependent protein kinase 4 (Plasmodium falciparum (isolate 3D7)) (Q8IBS5 whole entry, looked up): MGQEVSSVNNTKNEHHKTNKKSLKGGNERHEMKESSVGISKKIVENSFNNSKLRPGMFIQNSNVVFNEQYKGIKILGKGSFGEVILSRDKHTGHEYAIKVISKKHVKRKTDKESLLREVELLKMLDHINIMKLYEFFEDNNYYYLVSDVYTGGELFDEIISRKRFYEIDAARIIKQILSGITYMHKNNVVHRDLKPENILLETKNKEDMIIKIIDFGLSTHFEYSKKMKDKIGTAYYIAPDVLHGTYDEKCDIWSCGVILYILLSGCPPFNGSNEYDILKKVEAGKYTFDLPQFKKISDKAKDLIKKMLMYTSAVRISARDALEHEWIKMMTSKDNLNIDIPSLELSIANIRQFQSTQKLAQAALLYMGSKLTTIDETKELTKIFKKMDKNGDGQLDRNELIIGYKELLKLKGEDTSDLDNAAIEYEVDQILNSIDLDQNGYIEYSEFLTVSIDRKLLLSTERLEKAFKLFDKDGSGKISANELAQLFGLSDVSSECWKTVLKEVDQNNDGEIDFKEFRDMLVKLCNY

Row | SMILES | growth inhibition [1] | inhibition [2] | inhibition [3] [%] | growth inhibition [4] | outcome [5] | outcome [6] | outcome [7] | outcome [8]
1 | Cc1ccc2nc3c(cc(C(=O)NCc4ccccc4)c(=N)n3CCCn3ccnc3)c(=O)n2c1 | -1% | 10% | -3 | 93% (active) | inactive | inactive | inactive | inactive
2 | CC(C)(C)C(C)(C)Cc1ccc(O)c(CN2CCN(c3ccccc3)CC2)c1 | 98% (active) | 6% | 0 | 99% (active) | inactive | inactive | inactive | inactive
3 | Cc1cccc2[nH]c(-c3cccc(-c4ccc(CNCc5cccc(N)c5)cc4)c3)nc12 | 93% (active) | 19% | -3 | 101% (active) | inactive | inactive | inactive | inactive
4 | COc1ccc(CC(Cc2ccc(OC)cc2)NCC(O)c2cccc(Cl)c2)cc1 (stereo not drawn) | 98% (active) | 11% | -4 | 100% (active) | inactive | inactive | inactive | inactive
5 | CCCOC(=O)c1ccc(OCCCON2C(N)=NC(N)=NC2(C)C)cc1 | 97% (active) | 61% (active) | 6 | 95% (active) | inactive | inactive | inactive | inactive
6 | Oc1cc2c(cc1CN1CCN(Cc3cccs3)CC1)CCC2 | 91% (active) | 10% | -7 | 99% (active) | inactive | inactive | inactive | inactive
7 | c1cc(-c2ccc(CNCCCn3ccnc3)cc2)cc(-c2nc3ccccc3[nH]2)c1 | 100% (active) | 17% | 5 | 101% (active) | inactive | inactive | inactive | inactive
8 | CCCC(=O)Nc1ccc(OCCCN(Cc2ccccc2F)c2ccc(C#N)c(C(F)(F)F)c2)cc1 | 93% (active) | 7% | 1 | 89% (active) | inactive | inactive | inactive | inactive
9 | Cc1ccc(CN2CCCN(Cc3cccc(NC(=O)c4ccc(Cl)c(Cl)c4)c3)CC2)cc1 | 18% | 32% | -1 | 96% (active) | inactive | inactive | inactive | inactive
10 | Cc1ccc(Cn2ncc(N3CCC(N)CC3)c(Cl)c2=O)cc1NC(=O)Nc1ccc(-c2ccccc2)cc1 | 25% | 29% | -5 | 90% (active) | inactive | inactive | inactive | inactive
11 | CC1(C)CC(NC(=O)NC2CCN(Cc3ccccc3)CC2)CC(C)(CNC(=O)NC2CCN(Cc3ccccc3)CC2)C1 (stereo not drawn) | 2% | 10% | 5 | 93% (active) | inactive | inactive | inactive | inactive
12 | CN(C)CCOc1ccc(-c2cc(-c3ccncc3)c(-c3ccc(Cl)c(O)c3)o2)cc1 | 93% (active) | 0% | -5 | 99% (active) | inactive | inactive | inactive | inactive
13 | CCc1ccnc2c(N3CCCC3=O)cc(C(=O)N[C@@H](Cc3ccccc3)[C@H](O)CNC3CCOCC3)cc12 | 98% (active) | 2% | 4 | 99% (active) | inactive | inactive | inactive | inactive
14 | CCc1ccccc1N1CCN(CCCC(=O)c2ccc(NC(=O)c3ccc(Cl)cc3)cc2)CC1 | 4% | 17% | 7 | 90% (active) | inactive | inactive | inactive | inactive
15 | CN(C)c1ccc(-c2csc(C(=O)NCC3CCN(CC4CCCCC4)C3)c2)cc1 (stereo not drawn) | 28% | 35% | 1 | 86% (active) | inactive | inactive | inactive | inactive
16 | COc1ccc(-n2nc(C)c3c2NC(=O)CC3c2ccccc2OCc2ccc(F)cc2)cc1 (stereo not drawn) | 65% (active) | 53% (active) | 7 | 93% (active) | inactive | inactive | inactive | inactive
17 | Cc1cc(NCCC(=O)Nc2ccccc2)nc(NCCc2cccs2)n1 | 20% | 26% | 0 | 99% (active) | inactive | inactive | inactive | inactive
18 | COc1ccc2nc(-c3ccccc3)cc(NCCN(C)C)c2c1 | 23% | -1% | -3 | 101% (active) | inactive | inactive | inactive | inactive
19 | Cc1sc(C)c(C(F)(F)F)c1CNCCCNc1cc(=O)c2ccccc2[nH]1 | 43% | -3% | -1 | 96% (active) | inactive | inactive | inactive | inactive
20 | Cc1ccc2oc3cc(-c4nn[nH]n4)ccc3c(=O)c2c1 | 96% (active) | 2% | -6 | 97% (active) | inactive | inactive | inactive | inactive
21 | Cc1noc(C)c1-c1cccc(CNCc2ccc(-c3ccc(-c4nc5ccc(F)cc5[nH]4)s3)cc2)c1 | 93% (active) | 45% | 6 | 102% (active) | inactive | inactive | inactive | inactive

Row | SMILES | growth inhibition [1] | inhibition [2] | inhibition [3] [%] | growth inhibition [4] | outcome [5] | outcome [6] | outcome [7] | outcome [8]
22 | CCC(CC)n1c(COC)cc2c3c(N)nc(N)nc3ccc21 | 0% | 71% (active) | -4 | 95% (active) | inactive | inactive | inactive | inactive
23 | CC(C)Cc1nc2nc(N)nc(N)c2cc1C(C)C | 3% | 67% (active) | 4 | 96% (active) | inactive | inactive | inactive | inactive
24 | CCn1c(-c2nonc2N)nc2cnc(Oc3cccc(NC(=O)c4ccc(OCCN5CCCCC5)cc4)c3)cc21 | 7% | 16% | -1 | 98% (active) | inactive | inactive | inactive | inactive
25 | COc1ccc(C(=O)N2CCC(C(=O)NC(C)c3ccc(-n4ccnc4)cc3)CC2)c2ccccc12 (stereo not drawn) | 79% (active) | 12% | -4 | 83% (active) | inactive | inactive | inactive | inactive
26 | c1ccc(-c2nc(Nc3ccncc3)sc2-c2ccccc2)cc1 | 18% | -5% | 1 | 97% (active) | inactive | inactive | inactive | inactive
27 | O=S(=O)(Nc1cc2c(cc1O)CCN(C1CCC1)CC2)c1ccc(Oc2ccc(F)cc2)cc1 | 52% (active) | 20% | 0 | 99% (active) | inactive | inactive | inactive | inactive
28 | COc1cccc(C(=O)NCCc2cccc(Cl)c2)c1OCc1ccccc1 | -1% | -1% | 1 | 85% (active) | inactive | inactive | inactive | inactive
29 | CN(C)CCN(C)Cc1cccc(-c2cccc(NC(=O)c3cccc(C#N)c3)c2)c1 | 10% | -4% | -1 | 92% (active) | inactive | inactive | inactive | inactive
30 | COC(=O)c1cccc(CNCc2ccc(-c3ccc(-c4nc5ccc(F)cc5[nH]4)s3)cc2)c1 | 82% (active) | 4% | 7 | 101% (active) | inactive | inactive | inactive | inactive
31 | CC1CN(Cc2cccc(-c3ccc(-c4nc5ccccc5[nH]4)cc3)c2)CC(C)O1 (stereo not drawn) | 88% (active) | 37% | -6 | 90% (active) | inactive | inactive | inactive | inactive
32 | CCN(CC)CCN(Cc1ccc(-c2ccc(C(F)(F)F)cc2)nc1)C(=O)Cn1cc(Cc2cnn(C)c2)c(=O)n2nc(-c3ccccc3)cc12 | 95% (active) | 35% | -3 | 97% (active) | inactive | inactive | inactive | inactive
33 | CCCNC(=O)c1ccnc(-c2ccc(CNC3Cc4ccccc4C3)cc2)c1 | 21% | 24% | -3 | 92% (active) | inactive | inactive | inactive | inactive
34 | CCOc1ccc2c(NN=Cc3cccc(Cl)c3)cc(C)nc2c1 | 34% | -5% | -2 | 93% (active) | inactive | inactive | inactive | inactive
35 | CC(Oc1ccc(Cl)cc1)C(=O)Nc1cc(C(F)(F)F)ccc1-n1cncn1 (stereo not drawn) | 98% (active) | -2% | 2 | 99% (active) | inactive | inactive | inactive | inactive
36 | CC(C)[C@H](NCC(=O)c1ccccc1)C(=O)O | 0% | 6% | -3 | 99% (active) | inactive | inactive | inactive | inactive
37 | Nc1c2c(nc3cc(NC(=O)c4ccc([N+](=O)[O-])cc4)ccc13)CCCC2 | 58% (active) | 11% | -2 | 100% (active) | inactive | inactive | inactive | inactive
38 | Cc1cccn2c(=O)c3cc(C(=O)NCc4cccnc4)c(=N)n(CCc4ccccc4)c3nc12 | 38% | -2% | -2 | 99% (active) | inactive | inactive | inactive | inactive
39 | NS(=O)(=O)c1cccc(-c2ccc3c(=O)[nH]cnc3c2)c1 | 100% (active) | 6% | 4 | 99% (active) | inactive | inactive | inactive | inactive
40 | CN(c1ccccc1C(=O)Nc1cc(Cl)ccc1Oc1ccccc1)S(=O)(=O)c1ccccc1 | 42% | 47% | 7 | 99% (active) | inactive | inactive | inactive | inactive
41 | CN(C)CCCNCc1ccc(-c2ccc(CNCCc3ccccc3)cc2)cc1 | 87% (active) | 61% (active) | 0 | 100% (active) | inactive | inactive | inactive | inactive

From PubChem BioAssay
